PostGolgi ctrl – yeast control strain growth, post-Golgi counter-screen. efflux-deficient yeast background strain, growth absorbance A615, 16 h. inhibition, % at 10 µM. actives 5% (n = 98,000). AID 738
CYP2C19 inhib – inhibitors of human CYP2C19; P33261; CYP2C19 Supersomes, luciferin-H EGE luminescence, 30 min; inhibition, % at 5 µM; actives 21% (n = 96,000);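 active = CYP2C19 inhibition above a set limit at 5 µM in the primary screen, cut at about 50% in these data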;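 note: plate controls were negative control wells for no effect and 2.5 mM tranylcypromine positive control for full effect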
CYP2C19 act – increases human CYP2C19 enzyme activity. recombinant CYP2C19, luciferin-H EGE luminescence; active compounds read high; 0 = fully inhibited enzyme, 1 = untreated enzyme. activation factor at 5 µM. 96,000 tested, under 10 active;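 active = activation factor of at least 2 at 5 µM in the primary screen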;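 note: 0 = wells with 2.5 mM tranylcypromine and 1 = vehicle-only wells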
PostGolgi yeast – growth inhibition of a yeast mutant, post-Golgi transport screen. post-Golgi transport phenotypic cell assay. inhibition, % at 10 µM. actives 0.9% (n = 98,000). AID 739;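 note: yeast cells grown in 1536-well plates; yeast grown about 18 h at 30C before absorbance read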
CYP2C9 inhib – human CYP2C9 inhibition; inhibition, % at 5 µM; actives 20% (n = 96,000); AID 777; P11712; CYP2C9 Supersomes, luciferin-H conversion, luminescence;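 active = blocking of liver enzyme CYP2C9 beyond about 50% at 5 µM, limit read from the data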
Target sequence (P11712 whole entry, looked up): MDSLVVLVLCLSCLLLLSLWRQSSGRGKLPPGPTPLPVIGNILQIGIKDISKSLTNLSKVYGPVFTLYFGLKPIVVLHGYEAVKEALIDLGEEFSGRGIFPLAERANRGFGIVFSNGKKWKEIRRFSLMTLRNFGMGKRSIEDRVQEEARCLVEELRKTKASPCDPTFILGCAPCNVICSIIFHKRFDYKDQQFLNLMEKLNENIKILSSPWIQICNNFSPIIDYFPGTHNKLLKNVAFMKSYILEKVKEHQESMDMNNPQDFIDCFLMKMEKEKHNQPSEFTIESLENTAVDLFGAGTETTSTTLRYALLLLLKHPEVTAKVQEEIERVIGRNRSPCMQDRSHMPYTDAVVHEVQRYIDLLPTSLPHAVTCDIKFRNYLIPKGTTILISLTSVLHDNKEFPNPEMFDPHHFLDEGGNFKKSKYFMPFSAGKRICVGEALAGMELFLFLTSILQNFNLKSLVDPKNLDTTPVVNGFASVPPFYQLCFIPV
CYP2C9 activ – activators of human CYP2C9. recombinant CYP2C9, luciferin-H conversion, luminescence; active compounds read high; factor 1 = untreated enzyme, 0 = blocked. P11712. actives 1.4% (n = 96,000). AID 1024. activation factor at 5 µM;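 active = activation factor of 2 or more for CYP2C9 at a 5 µM dose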;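 note: 0 = sulfaphenazole-blocked wells and 1 = vehicle-only wells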
Starred values were filed as active, the others as inactive; nt = no result shown. Only some compounds are listed: those with a hit (about 32% of all), similar ones and a draw of the others. Cut-off read from the data, not from the text of the source, unless noted: active = inhibition above about 30%; inactive = the rest.

SMILES	PostGolgi ctrl	CYP2C19 inhib	CYP2C19 act	PostGolgi yeast	CYP2C9 inhib	CYP2C9 activ
Cc1[nH]n(-c2ccc(Cl)cc2)c(=O)c1C=Nc1ccc(S(=O)(=O)N2CCOCC2)cc1	14	-2	1	5	14	0.9
O=C(NCc1cccnc1)c1noc2c1CCCC2	-8	67*	0.3	3	-8	1.1
O=C(OCN1C(=O)c2ccccc2C1=O)C1CCCCC1	-4	4	1	-4	-13	1.1
CCCCC(=O)Nc1ccc(NC(=O)C2CC2)nc1	5	nt	nt	-8	nt	nt
CC(C)CNc1nc2c(c(=O)n(C)c(=O)n2C)n1Cc1cccc(Br)c1	19	35	0.6	-10	30	0.7
Cc1cc2nc(C)n(CCCNC(=O)Nc3cccc4ccccc34)c2cc1C	3	46	0.5	-2	57*	0.4
CC1CC(C)CN(CC(=O)N2CCc3[nH]c4ccccc4c3C2)C1 (stereo unspecified)	0	66*	0.3	2	48	0.5
COc1ccc(/C(O)=C2/C(=O)C(=O)N(Cc3cccnc3)C2c2ccncc2)cc1F (stereo unspecified)	-6	0	1	4	43	0.6
CCCCC(=O)Nc1sc2c(c1C(N)=O)CCC2	26	47	0.5	1	77*	0.2
CC(C)(C)n1nnnc1C(c1ccccc1F)N1CCN(C2CCCC2)CC1 (stereo unspecified)	0	-9	1.1	-8	3	1
O=C(Cc1ccccc1)NCCSCc1ccc(Cl)cc1	12	27	0.7	-3	63*	0.4
O=C(c1ccccc1)c1ccc(OCC(O)CN2CCCCC2)cc1 (stereo unspecified)	-7	18	0.8	-2	9	0.9
Cc1ccc(CSC2=Nc3ccccc3C3=NC(CCC(=O)NCc4ccco4)C(=O)N23)cc1 (stereo unspecified)	11	21	0.8	7	87*	0.1
O=C(c1ccccc1)N1CCN(C2CC3CCC2C3)CC1 (stereo unspecified)	20	82*	0.2	-2	21	0.8
CC1=C(C(=O)N2CCOCC2)C(c2ccsc2)C2=C(CCCC2=O)N1 (stereo unspecified)	5	-4	1	3	-20	1.2
OCCN(Cc1ccccc1)CC1CCCCC1	6	2	1	0	-5	1
Cc1ccc(N(C=NC#N)CC(=O)N2CCN(c3ccccc3)CC2)cc1	1	23	0.8	-4	6	0.9
O=C(Nc1ccc(F)cc1)NC1(C(=O)NCc2ccco2)CCCCC1	32*	45	0.6	4	44	0.6
CC(c1ccccc1)N1C(=O)c2ccccc2C1O (stereo unspecified)	7	66*	0.3	2	8	0.9
O=S(=O)(Nc1ccc(-c2nc3cccnc3s2)cc1)c1ccc(Cl)s1	48*	-4	1	20	100*	0
Cc1cc(C)nc(N2CCCC(C(=O)NC3CCCC3)C2)n1 (stereo unspecified)	8	58*	0.4	-1	21	0.8
COCC(C)n1c(SCC(=O)N2CCCCC2)nc2ccccc2c1=O (stereo unspecified)	4	46	0.5	-7	54*	0.5
O=S(=O)(c1cc(Cl)ccc1Cl)N1CCN(Cc2ccc3c(c2)OCO3)CC1	30	50*	0.5	1	-15	1.1
CCCCN=CC1=C(O)C(C(=O)OC)C(C)(C)CC1=O (stereo unspecified)	1	23	0.8	-4	-9	1.1
O=[N+]([O-])c1ccc(C(=S)N2CCN(Cc3ccccc3)CC2)cc1	7	7	0.9	-11	-9	1.1
Cn1c(=O)[nH]c(=O)c2c1nc(Br)n2CCSc1nc2ccccc2o1	15	24	0.8	-7	23	0.8
COc1cccc(N2CCN(c3ncnc4c3[nH]c3ccc(F)cc34)CC2C)c1 (stereo unspecified)	96*	59*	0.4	66*	60*	0.4
Cc1ccc(NC(=O)CSc2nc(NS(=O)(=O)c3ccccc3)cc(=O)[nH]2)cc1	8	23	0.8	-3	61*	0.4
CCCc1n[nH]c2c1/C(=N/O)CC(c1ccccc1)C2 (stereo unspecified)	25	77*	0.2	-2	35	0.6
Cc1ccc(COn2c(-c3ccc(Cl)cc3Cl)nc3ncccc32)cc1	64*	83*	0.2	9	34	0.7

High-throughput results: PubChem, several laboratories
